Reference: PubChem BioAssay AID1159580 (chemical genetic matrix, 2015)
Out of some 5,500 compounds screened, about 2,000 (36%) were called active. Inconclusive results (about 18%) are left out. Cut-off read from the data, not from the text of the source: active = normalized growth mostly below about 0.91 (no sharp cut-off); inconclusive = no clear call, values can overlap the other calls; inactive = mostly above about 0.92. This is one part of the list.

Assay: chemical genetic growth profiling, strain panel (AID 1159580);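 note: tested at 20 µM; growth read once vehicle control cultures reached saturation at 30 °C; 1 = growth at the plate median or of vehicle wells; lower values mean less growth of the strain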
Conditions: growth OD

Measured: normalized growth

Cc1c(N(C)C)c(=O)n(-c2ccccc2)n1C
inactive: S. cerevisiae deletion strains, locus YKL009W, strain mrt4, hits give low values 0.984 | S. cerevisiae deletion strains, locus YKL068W, hits give low values 0.991 | S. cerevisiae deletion strains, locus YKL085W, strain MDH1 (second series), hits give low values 0.985 | S. cerevisiae deletion strains, locus YKL085W, strain MDH1, hits give low values 0.985 | S. cerevisiae deletion strains, locus YKL160W, strain elf1, hits give low values 0.988 | S. cerevisiae deletion strains, locus YKL190W, strain CNB1, hits give low values 0.988 | S. cerevisiae deletion strains, locus YKR001C, strain vps1, hits give low values 1 | S. cerevisiae deletion strains, locus YKR026C, strain gcn3, hits give low values 0.992 | S. cerevisiae deletion strains, locus YKR091W, strain srl3, hits give low values 0.976 | S. cerevisiae deletion strains, locus YLL001W, strain dnm1, hits give low values 0.972 | S. cerevisiae deletion strains, locus YLL026W, hits give low values 0.973 | S. cerevisiae deletion strains, locus YLL041C, strain sdh2, hits give low values 0.992 | S. cerevisiae deletion strains, locus YLR027C, strain aat2, hits give low values 0.97 | S. cerevisiae deletion strains, locus YLR039C, strain RIC1, hits give low values 0.983 | S. cerevisiae deletion strains, locus YLR058C, strain SHM2, hits give low values 0.997 | S. cerevisiae deletion strains, locus YLR102C, strain apc9, hits give low values 0.992 | S. cerevisiae deletion strains, locus YLR113W, strain HOG1, hits give low values 1.03 | S. cerevisiae deletion strains, locus YLR221C, strain rsa3, hits give low values 1.06 | S. cerevisiae deletion strains, locus YLR258W, strain gsy2, hits give low values 0.985 | S. cerevisiae deletion strains, locus YLR262C, strain YPT6 (second series), hits give low values 0.971 | S. cerevisiae deletion strains, locus YLR262C, strain YPT6, hits give low values 0.972 | S. cerevisiae deletion strains, locus YLR268W, strain sec22, hits give low values 0.963 | S. cerevisiae deletion strains, locus YLR320W, strain mms22, hits give low values 0.994 | S. cerevisiae deletion strains, locus YLR330W, strain CHS5, hits give low values 0.989 | S. cerevisiae deletion strains, locus YLR342W, strain FKS1 (second series), hits give low values 1.05 | S. cerevisiae deletion strains, locus YLR342W, strain FKS1, hits give low values 0.961 | S. cerevisiae deletion strains, locus YLR357W, strain rsc2, hits give low values 0.935 | S. cerevisiae deletion strains, locus YLR370C, strain arc18, hits give low values 0.984 | S. cerevisiae deletion strains, locus YLR371W, strain rom2, hits give low values 0.991 | S. cerevisiae deletion strains, locus YLR384C, strain iki3, hits give low values 0.991 | S. cerevisiae deletion strains, locus YLR418C, strain cdc73, hits give low values 1.03 | S. cerevisiae deletion strains, locus YML016C, strain PPZ1, hits give low values 1 | S. cerevisiae deletion strains, locus YML032C, strain rad52, hits give low values 0.967 | S. cerevisiae deletion strains, locus YML120C, strain ndi1, hits give low values 0.993 | S. cerevisiae deletion strains, locus YML124C, strain tub3, hits give low values 0.997 | S. cerevisiae deletion strains, locus YMR058W, strain fet3, hits give low values 1.01 | S. cerevisiae deletion strains, locus YMR078C, strain ctf18, hits give low values 0.985 | S. cerevisiae deletion strains, locus YMR125W, strain sto1, hits give low values 0.989 | S. cerevisiae deletion strains, locus YMR129W, hits give low values 0.991 | S. cerevisiae deletion strains, locus YMR205C, strain PFK2, hits give low values 0.991 | S. cerevisiae deletion strains, locus YMR223W, strain ubp8, hits give low values 1.02 | S. cerevisiae deletion strains, locus YMR231W, strain pep5, hits give low values 0.978 | S. cerevisiae deletion strains, locus YMR263W, strain SAP30, hits give low values 0.989 | S. cerevisiae deletion strains, locus YMR307W, strain GAS1, hits give low values 1.08 | S. cerevisiae deletion strains, locus YNL067W, strain RPL9B, hits give low values 0.978 | S. cerevisiae deletion strains, locus YNL071W, strain lat1, hits give low values 1 | S. cerevisiae deletion strains, locus YNL128W, strain TEP1, hits give low values 0.983 | S. cerevisiae deletion strains, locus YNL153C, strain GIM3, hits give low values 0.985 | S. cerevisiae deletion strains, locus YNL183C, strain NPR1, hits give low values 0.988 | S. cerevisiae deletion strains, locus YNL209W, strain ssb2, hits give low values 1.01 | S. cerevisiae deletion strains, locus YNL233W, strain BNI4, hits give low values 0.986 | S. cerevisiae deletion strains, locus YNL248C, strain rpa49, hits give low values 1 | S. cerevisiae deletion strains, locus YNL250W, strain rad50, hits give low values 0.972 | S. cerevisiae deletion strains, locus YNL271C, strain bni1, hits give low values 0.966 | S. cerevisiae deletion strains, locus YNL298W, strain CLA4, hits give low values 1 | S. cerevisiae deletion strains, locus YNL307C, strain MCK1, hits give low values 0.996 | S. cerevisiae deletion strains, locus YNL322C, strain KRE1 (second series), hits give low values 0.975 | S. cerevisiae deletion strains, locus YNL322C, strain KRE1, hits give low values 0.991 | S. cerevisiae deletion strains, locus YNR049C, strain mso1, hits give low values 0.996 | S. cerevisiae deletion strains, locus YNR052C, strain pop2, hits give low values 0.993 | S. cerevisiae deletion strains, locus YOL006C, strain TOP1, hits give low values 0.978 | S. cerevisiae deletion strains, locus YOL012C, strain htz1 2 | S. cerevisiae deletion strains, locus YOL147C, strain pex11, hits give low values 0.985 | S. cerevisiae deletion strains, locus YOR001W, strain rrp6, hits give low values 0.971 | S. cerevisiae deletion strains, locus YOR061W, strain CKA2, hits give low values 0.995 | S. cerevisiae deletion strains, locus YOR069W, strain VPS5, hits give low values 1 | S. cerevisiae deletion strains, locus YOR070C, strain gyp1, hits give low values 0.999 | S. cerevisiae deletion strains, locus YOR080W, strain dia2, hits give low values 0.98 | S. cerevisiae deletion strains, locus YOR083W, strain WHI5, hits give low values 0.956 | S. cerevisiae deletion strains, locus YOR106W, strain vam3, hits give low values 0.988 | S. cerevisiae deletion strains, locus YOR136W, strain idh2, hits give low values 1 | S. cerevisiae deletion strains, locus YOR144C, strain elg1, hits give low values 0.992 | S. cerevisiae deletion strains, locus YOR184W, strain ser1, hits give low values 1.01 | S. cerevisiae deletion strains, locus YOR231W, strain MKK1, hits give low values 0.992 | S. cerevisiae deletion strains, locus YOR265W, strain rbl2, hits give low values 0.998 | S. cerevisiae deletion strains, locus YOR270C, strain vph1, hits give low values 1.04 | S. cerevisiae deletion strains, locus YOR290C, strain snf2, hits give low values 0.996 | S. cerevisiae deletion strains, locus YOR316C, strain cot1, hits give low values 0.998 | S. cerevisiae deletion strains, locus YPL051W, strain arl3, hits give low values 0.992 | S. cerevisiae deletion strains, locus YPL055C, strain LGE1, hits give low values 1 | S. cerevisiae deletion strains, locus YPL078C, strain atp4, hits give low values 0.98 | S. cerevisiae deletion strains, locus YPL106C, strain sse1, hits give low values 0.974 | S. cerevisiae deletion strains, locus YPL240C, strain hsp82, hits give low values 0.99 | S. cerevisiae deletion strains, locus YPL241C, strain CIN2, hits give low values 0.996 | S. cerevisiae deletion strains, locus YPL256C, strain CLN2, hits give low values 1.02 | S. cerevisiae deletion strains, locus YPR119W, strain clb2, hits give low values 0.994 | S. cerevisiae deletion strains, locus YPR141C, strain kar3, hits give low values 0.966 | S. cerevisiae deletion strains, locus YPR163C, strain tif3, hits give low values 0.976 | S. cerevisiae deletion strains, locus YPR167C, strain met16, hits give low values 0.989 | S. cerevisiae deletion strains, strain wtn01, hits give low values 0.997 | S. cerevisiae strains, strain wild type, hits give low values 0.995
